Laboratory results as given in PubChem BioAssay (NCATS).
Inconclusive results are not listed. Where a call stands in place of a potency, no number is given. Values without a mark were called inactive. The source made the active and inactive calls. Calls follow the shape of the dose curve; as a rule, active = well fitted cell-killing curve with a large enough effect; inconclusive = small, poorly fitted or top-dose-only effect, or effect the other way; inactive = no such curve, though single readings can be large or run the other way.
Potency is read from the fitted curve at half-maximal effect.

Assay: Viability qHTS for spleen associated tyrosine kinase inhibitor (SYKi) drug resistant MV4-11 cells (AID 1963824); also: nearly all actives have a fitted effect of over 35% in size
Conditions: SYKi-resistant MV4-11 viability, CellTiter-Glo, 72 h; series mostly up to 45 µM
How it was run: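 SYK-inhibitor-resistant MV4-11 AML cells were seeded at 500 per well onto compound and cultured 72 hours (37 °C, 5% CO2). CellTiter-Glo was then added, and after 10 min at room temperature, luminescence gave viability.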
For `Nc1ncnc2c1c(-c1ccc(Oc3ccccc3)cc1)cn2C1CCCC1`, the Potency was 1030 nM (active).
In the case of `COc1cc(/C=C/C(=O)O)ccc1O[C@@H]1O[C@H](CO)[C@@H](O)[C@H](O)[C@H]1O[C@@H]1OC[C@](O)(CO)[C@H]1O`, the Potency is reported as “inactive”.
With `CN(C)CCCn1cc(C2=C(c3c[nH]c4ccccc34)C(=O)NC2=O)c2ccccc21` the Potency was 116 nM (active).
With `CC/C=C\[C@H](O)[C@H](O)C1=C(C)C(=O)[C@]2(O1)C(=O)N[C@@](OC)(C(=O)c1ccccc1)[C@@H]2O` the Potency was “inactive”.
For `CCCCOc1ccc(-c2cncc(C(=O)NCc3cccnc3N3CCOCC3)c2)cc1Cl`, the Potency was 13000 nM (active).
With `CC1CC(O)CC(C)(C)C1(O)CCO` (stereo not given) the Potency was “inactive”.
With `C/C(=C\CCC(C)(C)O)CCO[C@@H]1O[C@H](CO[C@@H]2O[C@@H](C)[C@H](O)[C@@H](O)[C@H]2O)[C@@H](O)[C@H](O)[C@H]1O` the Potency was “inactive”.
In the case of `COC(=O)CC1(O)C(=O)Nc2ccccc21` (stereo not given), the Potency is reported as “inactive”.
With `O=C(Nc1ccc(Cl)cc1)C1CCCN(C(=O)c2cccc(-c3ccco3)c2)C1` (stereo not given) the Potency was 8200 nM (active).
With `CC1=CC(=O)C[C@H]2[C@@H]1CC[C@@H](C)[C@]21CO[C@H](c2ccoc2)C1=O` the Potency was “inactive”.
With `CO[C@@H]1CC(OC2CCC3(C)C(CCC45CCC(C6=CC(=O)OC6)C(C)(CCC43)C5=O)C2)O[C@H](C)[C@@H]1O[C@@H]1O[C@H](CO[C@@H]2O[C@H](CO)[C@@H](O)[C@H](O)[C@H]2O)[C@@H](O)[C@H](O)[C@H]1O` (stereo not given in full) the Potency was 778 nM (active).
For `[N-]=[N+]=N[C@]1(CO)O[C@@H](n2ccc(=O)[nH]c2=O)[C@@H](O)[C@@H]1O`, the Potency was “inactive”.
With `C=C1[C@@H](OC(C)=O)CC[C@@]2(C)[C@@H](OC(C)=O)[C@H](OC(C)=O)C3=C(C)C[C@H](OC(=O)C(C)CC)[C@@H]([C@@H](OC(C)=O)[C@H]12)C3(C)C` (stereo not given in full) the Potency was 1220 nM (active).
In the case of `COc1cc(C(=O)OC[C@@]2(O)CO[C@@H](O[C@H]3[C@H](Oc4ccc(C(=O)O)cc4OC)O[C@H](CO)[C@@H](O)[C@@H]3O)[C@@H]2O)ccc1O`, the Potency is reported as “inactive”.
In the case of `C/C(CO)=C1/CCC23COC(C2)C(O)(C(=O)O)CCC13` (stereo not given), the Potency is reported as “inactive”.
For `C=C1C(=O)O[C@@H]2[C@H]1CC[C@H](C)[C@]1(CCC(=O)O1)C2(C)O` (stereo not given in full), the Potency was 6510 nM (active).
With `C=C1C[C@H](O)[C@@H](O)[C@@]2(C)C1[C@@H](O)[C@H]1OC(=O)C3[C@@H](C)[C@@H](O)[C@H](O)C2[C@]31C` (stereo not given in full) the Potency was “inactive”.
For `C[C@@H]1O[C@@H](O[C@H]2[C@H](OC(=O)[C@]34CCC(C)(C)C[C@H]3C3=CCC5[C@@]6(C)C[C@@H](O)[C@@H](O[C@@H]7O[C@H](CO)[C@@H](O)[C@H](O)[C@H]7O)[C@@](C)(CO)C6[C@H](O)C[C@@]5(C)[C@]3(C)CC4)OC[C@H](O)[C@@H]2O)[C@H](O)[C@H](O[C@@H]2OC[C@](O)(CO)[C@H]2O)[C@H]1O[C@@H]1OC[C@@H](O)[C@H](O[C@H]2O[C@H](C)[C@@H](O)[C@H](O)[C@@H]2O)[C@H]1O` (stereo not given in full), the viability, % of control was 86.5% [at 9.25 µM].
With `C=CC(C)(O)CC/C=C(\C)C(=O)O[C@@H]1[C@@H](O)[C@H](OC(C)(C=C)CC/C=C(\C)C(=O)O[C@@H]2O[C@H](CO)[C@@H](O)[C@H](O)[C@H]2O)O[C@H](CO)[C@H]1OC(=O)/C(C)=C/CCC(C)(O)C=C` (stereo not given in full) the viability, % of control was 77.6% [at 9.25 µM].
With `CC(=O)NCCCCn1c2c(c3ccccc31)C(=O)NCC2` the Potency was “inactive”.
For `COc1c(OC2OC(CO)C(O)C(O)C2O)ccc(O)c1C(=O)OCc1ccccc1O[C@@H]1O[C@H](CO)[C@@H](O)[C@H](O)[C@H]1O` (stereo not given in full), the Potency was “inactive”.
With `CC1(C)CCCC2(C)C1CC=C1C(=O)OC(O)C12O` (stereo not given) the Potency was “inactive”.
In the case of `C/C=C(/C)C(=O)O[C@H]1C=C(CO)C(=O)[C@H](OC(=O)/C(C)=C/CO)[C@H]1C(C)C`, the Potency is reported as 1610 nM (active).
In the case of `CC1(C)CC[C@]23CO[C@@]4(CCC5[C@@]6(C)CC[C@H](O[C@@H]7OC[C@H](O[C@@H]8O[C@H](CO)[C@@H](O)[C@H](O)[C@H]8O[C@@H]8OC[C@@H](O)[C@H](O)[C@H]8O)[C@H](O)[C@H]7O[C@@H]7O[C@H](CO)[C@@H](O)[C@H](O)[C@H]7O)[C@@](C)(CO)C6CC[C@@]5(C)[C@]4(C)C[C@H]2O)[C@@H]3C1` (stereo not given in full), the Potency is reported as 3900 nM (active).
With `O=S(=O)(c1cccc2ccccc12)n1ccc2ccc(N3CCN4CCCC4C3)cc21` (stereo not given) the Potency was 20600 nM (active).
In the case of `CCC(C)n1cc(C)c2c(C(=O)NCc3c(C)cc(C)[nH]c3=O)cc(-c3ccc(N4CCNCC4)nc3)cc21` (stereo not given), the Potency is reported as 18400 nM (active).
With `C[C@H]1[C@H](C)CC[C@]2(C(=O)O[C@@H]3O[C@H](CO)[C@@H](O)[C@H](O)[C@H]3O)CC[C@]3(C(=O)O)C(=CCC4[C@@]5(C)CC[C@H](O[C@@H]6O[C@H](CO)[C@@H](O)[C@H](O)[C@H]6O)C(C)(C)C5CC[C@]43C)[C@H]12` (stereo not given in full) the viability, % of control was 96% [at 9.25 µM].
In the case of `COC(=O)CC1OC(C)C2=C(O)c3c(O)cccc3C(=O)C23OC13` (stereo not given), the Potency is reported as 570 nM (active).
In the case of `C=C[C@H]1C(O[C@@H]2O[C@H](CO)[C@@H](O)[C@H](O)[C@H]2O)OC=C2C(=O)N3CCc4c([nH]c5ccccc45)C3CC21` (stereo not given in full), the Potency is reported as “inactive”.
In the case of `C1CCN2CC3C[C@@H](CN4CCCC[C@@H]34)[C@H]2C1`, the Potency is reported as “inactive”.
Work on `CC(=O)N[C@H]1[C@H](O[C@H]2CC[C@@]3(C)C(CC[C@]4(C)C3CC=C3[C@@H]5CC(C)(C)CC[C@]5(C(=O)OC5OCC(O)C(O)C5O)CC[C@]34C)C2(C)C)O[C@H](COC2OC(C)C(O)C(OC3OC(C)C(O)C(O)C3O)C2O)[C@@H](O)[C@@H]1O` (stereo not given in full) yielded a viability, % of control of 87% [at 9.25 µM].
In the case of `C/C=C/C=C/[C@@H]1O[C@](O)([C@H](CC)C(=O)NC/C=C/C=C(\C)[C@@H](OC)[C@@H](C)C2OC(/C=C/C=C/C=C(\C)C(=O)c3c(O)cc[nH]c3=O)[C@H](O)[C@@H]2O)[C@H](O)[C@H](O)C1(C)C` (stereo not given in full), the Potency is reported as 243 nM (active).
With `COc1cc(C(=O)OC[C@@]2(O)CO[C@@H](O[C@H]3[C@H](Oc4ccc(O)cc4)O[C@H](CO)[C@@H](O)[C@@H]3O)[C@@H]2O)cc(OC)c1O` the Potency was “inactive”.
In the case of `O=C(O)/C=C/c1ccc2occc2c1O[C@@H]1O[C@H](CO)[C@@H](O)[C@H](O)[C@H]1O`, the Potency is reported as “inactive”.
In the case of `CC(=O)O[C@H]1CC(C)(C)CC2[C@@]13[C@H](O)C[C@]1(C)[C@@]2(CCC2[C@@]4(C)CC[C@H](O[C@@H]5OC[C@H](O[C@@H]6O[C@H](CO)[C@@H](O)[C@H](O)[C@H]6O[C@@H]6OC[C@@H](O)[C@H](O)[C@H]6O)[C@H](O)[C@H]5O[C@@H]5O[C@H](CO)[C@@H](O)[C@H](O)[C@H]5O)C(C)(C)C4CC[C@]21C)O[C@@H]3O` (stereo not given in full), the Potency is reported as 778 nM (active).
In the case of `CC(C)=CCC[C@](C)(O[C@@H]1O[C@H](CO)[C@@H](O)[C@H](O)[C@H]1O)[C@H]1CC[C@]2(C)[C@@H]1[C@H](O)CC1[C@@]3(C)CC[C@H](O)C(C)(C)C3[C@@H](O[C@@H]3O[C@H](CO)[C@@H](O)[C@H](O)[C@H]3O)C[C@]12C` (stereo not given in full), the Potency is reported as “inactive”.
For `CC(C)=CCC(O)[C@](C)(O)C1[C@H](O)C[C@@]2(C)C3CC=C4C(C[C@H](O)[C@@H](O[C@@H]5O[C@H](CO)[C@@H](O)[C@H](O)[C@H]5O)C4(C)C)[C@]3(C)C(=O)C[C@]12C` (stereo not given in full), the Potency was “inactive”.
In the case of `C(#Cc1nc2ncccc2nc1OCCN1CCCC1)c1ccccc1`, the Potency is reported as 1030 nM (active).
For `CC(C)C1(O[C@@H]2O[C@H](CO)[C@@H](O)[C@H](O)[C@H]2O)CC=C(CO)CC1` (stereo not given in full), the Potency was “inactive”.
With `O=C1C[C@@H](c2ccc(O)cc2)Oc2cc(O)ccc21` the Potency was 14600 nM (active).
